Bioassay records: PubChem BioAssay, National Center for Advancing Translational Sciences (NCATS)
POLI inh: qHTS for Inhibitors of Polymerase Iota; DNA polymerase iota (Homo sapiens), Q9UNA4; Pol iota fluorescent replication assay, 10 min; Potency, µM (highest dose often 115 µM), for the others: at the top dose activity, negative = inhibition, actives largely listed as inhibitors; 1% of 390,000 active; further: potency means the concentration at half of the fitted maximal effect
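Pol iota at 10 nM preincubated 15 min with compounds at room temperature; reaction started with fluorescent substrate, 50 nM final. Fluorescence read kinetically at 0 and 10 min; buffer-only wells as negative control.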
Pol beta inh: qHTS Assay for Inhibitors of DNA Polymerase Beta | P06746 | Pol beta primer extension/strand displacement, fluorescence kinetic | Potency, µM (highest dose often 114 µM), without a hit: at the top dose activity change, negative = inhibition, usual class: inhibitors | 1.3% of 340,000 active; further: potency means the concentration at half of the fitted maximal effect; on the % scale 0 is the no-effect control and ±100 the full control effect
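Pol beta (10 nM) was preincubated with compound for 15 min at room temperature. The reaction was then started with 50 nM substrate and read immediately and after a further 10 min at room temperature.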
POLH inh: qHTS for Inhibitors of Polymerase Eta; DNA polymerase eta (Homo sapiens), Q9Y253; recombinant Pol eta, fluorescent DNA replication assay; Potency, µM (doses to about 114 µM), for the others: at the top dose activity change, negative = inhibition, actives largely listed as inhibitors; 1.2% of 390,000 active; AID 588591, 2011; further: potency means the concentration at half of the fitted maximal effect; on the % scale 0 is the no-effect control and ±100 the full control effect
Target sequence (Q9Y253 whole entry, looked up): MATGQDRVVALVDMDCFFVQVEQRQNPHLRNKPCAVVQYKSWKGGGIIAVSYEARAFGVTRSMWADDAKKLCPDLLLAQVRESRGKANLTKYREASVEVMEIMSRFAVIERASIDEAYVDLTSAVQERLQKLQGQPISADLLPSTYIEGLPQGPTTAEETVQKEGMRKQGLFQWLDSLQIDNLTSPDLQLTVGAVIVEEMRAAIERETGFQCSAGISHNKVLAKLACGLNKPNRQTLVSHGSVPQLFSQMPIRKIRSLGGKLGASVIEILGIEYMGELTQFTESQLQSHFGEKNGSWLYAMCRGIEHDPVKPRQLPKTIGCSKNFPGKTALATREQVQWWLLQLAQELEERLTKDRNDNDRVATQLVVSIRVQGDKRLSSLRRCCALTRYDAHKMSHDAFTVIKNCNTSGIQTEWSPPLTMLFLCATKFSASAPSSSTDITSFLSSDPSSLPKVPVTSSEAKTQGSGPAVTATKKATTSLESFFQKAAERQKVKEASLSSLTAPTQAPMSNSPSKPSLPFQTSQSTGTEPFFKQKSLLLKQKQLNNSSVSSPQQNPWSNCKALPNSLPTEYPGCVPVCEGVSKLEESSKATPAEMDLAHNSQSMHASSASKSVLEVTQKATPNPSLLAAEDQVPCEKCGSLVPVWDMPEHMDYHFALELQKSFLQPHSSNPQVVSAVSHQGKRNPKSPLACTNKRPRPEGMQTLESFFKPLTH
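Fluorescent replication assay: 50 nM final substrate added after a 15 min room-temperature compound preincubation with 10 nM enzyme. Signal taken at 0 min and again at 10 min.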
POLK inh: qHTS for Inhibitors of Polymerase Kappa. AID 588579, 2011. purified Pol kappa, fluorescent DNA synthesis assay, 10 min. 0.53% of 400,000 active. DNA polymerase kappa (Homo sapiens), Q9UBT6. Potency, µM (highest dose often 107 µM), for the others: at the highest dose activity, negative = inhibition, usual class: inhibitors; further: potency means the concentration at half of the fitted maximal effect; on the % scale 0 is the no-effect control and ±100 the full control effect
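10 nM Pol kappa was preincubated with compounds for 15 min at room temperature. Reaction started with 50 nM (final) substrate. Fluorescence read kinetically at 0 and 10 min.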
12-LOX inh: Primary qHTS assay for inhibitors of human arachidonate 12S-lipoxygenase (ALOX12): Round 2. Polyunsaturated fatty acid lipoxygenase ALOX12 (Homo sapiens), P18054. purified 12hLO, xylenol orange hydroperoxide absorbance. Potency, µM (doses to about 108 µM), without a hit: top-dose activity change, negative = inhibition, usual class: inhibitors. 1.1% of 580,000 active; further: potency means the concentration at half of the fitted maximal effect; on the % scale 0 is the no-effect control and ±100 the full control effect
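Purified human 12hLO at 150 nM in 25 mM Hepes, 0.01% Triton X-100, pH 7.0, preincubated 15 min at room temperature with compound. Reaction started with 40 uM arachidonic acid, 30 min at room temperature. Hydroperoxide measured by Fe-xylenol orange, 573/405 nm absorbance ratio.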
PI5P4K alpha inh: qHTS for Inhibitors of phosphatidylinositol 5-phosphate 4-kinase (PI5P4K). PI5P4Kalpha enzyme, ADP-Glo luminescence, 60 min; stronger effect = lower value. Phosphatidylinositol 5-phosphate 4-kinase type-2 alpha (Homo sapiens), P48426. 1.2% of 330,000 active. max response, %. AID 652105, 2013; active means max response of -50% or lower; inconclusive means between -30% and -50%; inactive means -30% or higher; further: value at the top dose of about 77 µM; on the % scale 0 is the no-effect control and ±100 the full control effect
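Luminescence from ADP-Glo served as readout of PI5P4Kalpha activity in a qHTS format. Reaction: enzyme, substrate, compound, ATP at 5 microM final, 60 min at RT.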
Numbers without * were called inactive; ? = inconclusive; / = not tested or not shown; [ ] = remark or other dose. Hits are enriched below; roughly 2.9% of the tested compounds scored in any of these assays. Unless noted, the call rests on the fitted dose curve; in most records, active means well fitted inhibition curve with a large enough effect; inconclusive means small, poorly fitted or top-dose-only effect, or another doubt; inactive means no such curve, though single readings can be large or run the other way.

SMILES	POLI inh	Pol beta inh	POLH inh	POLK inh	12-LOX inh	PI5P4K alpha inh
CC1=NN(c2ccc(C)cc2)C(=O)/C1=C\C=C\c1ccccc1	100%	-5%	?	-4%	?	4
Fc1ccc2nc(Nc3ccccc3)sc2c1	150%	-4%	-3%	-6%	-1%	1
COc1cc(NC(=O)[C@H](C)n2c(=O)[nH]c3ccccc3c2=O)cc(OC)c1	/	/	/	/	-67%	/
O=C1c2cccc3cc([N+](=O)[O-])cc(c23)C(=O)N1/N=C/c1ccc(O)cc1O	?	40µM*	50µM*	?	-20%	?
CC(=O)Oc1ccc(C(=O)Nc2cccc(-c3nc4cc(C)ccc4o3)c2)cc1	/	/	/	/	-2%	/
COc1ccc(-n2ncc3c(NCCC4=CCCCC4)ncnc32)cc1	-14%	-16%	-19%	-1%[60.1 µM]	3.5µM*	/
N#C/C(=C/c1cccc(O)c1)C(=O)c1c[nH]c2cc(F)ccc12	/	/	/	/	16µM*	/
Cn1c(Oc2ccc(F)c(F)c2)c(C#N)c(=O)n(C)c1=O	/	/	/	/	23%	/
CCCN1C(=O)/C(=C/C=C2\N(CC)c3ccccc3C2(C)C)SC1=S	36%	7%	56µM*	-5%	-2%	4
O=[N+]([O-])c1cc(Cl)ccc1N1CCCC1	43%	8%	-12%	1%	-9%	4
COCCSc1ccccc1C(=O)Nc1nccs1	7%	-1%	12%	-7%	14µM*	/
O=C(Nc1cccnc1)c1ccc([N+](=O)[O-])s1	?	/	?	-4%	35%	-7
Cc1noc(C)c1CSc1nc2ccccc2nc1NS(=O)(=O)c1ccc(Cl)cc1	?	3%	79µM*	-9%	/	-12
COc1ccc(OCCNC(=O)c2cc3ccccc3[nH]2)cc1	/	/	/	/	3%	/
Cc1c(C(=O)N2CCN(c3ccccn3)CC2)cccc1[N+](=O)[O-]	159%	26%	-10%	-13%	-7%	-8
CC(C)C(=O)Nc1ccc(NC(=O)c2cccs2)cn1	3%	2%	0%	0%	45µM*	-1
NC(CSC(c1ccccc1)(c1ccccc1)c1ccccc1)C(=O)O (configuration not stated)	?	/	?	-19%	?	-22
O=C(Nc1nc(-c2cccs2)c(C(=O)C(F)(F)F)s1)c1ccccc1	89µM*	0%	?	?	?	-3
O=C(NC1CCN(c2cnn(CC3CC3)c(=O)c2)CC1)c1ccc2c(c1)OCO2	/	/	/	/	34%	/
CC(=O)Nc1ccc(NC(=O)CSc2ncnc3sc(C)c(C)c23)cc1	98%	-3%	-3%	-1%	18%	-10
CC(=O)Nc1nnc(SCc2cc(=O)c3cccc(Cl)c3[nH]2)s1	89µM*	5%	-15%	-2%[60.1 µM]	-12%	/
Cc1cc(NS(=O)(=O)c2ccc(Nc3nc(-c4sc(N)nc4C)cs3)cc2)no1	3.2µM*	-9%	10µM*	25µM*	/	136
COc1ccc(C2CC(=O)C3=C(C2)OC(N)=C(C#N)C3c2ccc(C)cc2)cc1 (configuration not stated)	/	/	/	/	-72%	/
COCCN1Cc2cc3cc(C)ccc3nc2SC1=Nc1ccc(OC)cc1	30%	-7%	-25%	3%	-6%	6
Cc1cccc(/C=N/n2c(COc3ccccc3)n[nH]c2=S)c1	?	3%	-3%	3%	40µM*	-1
SMILES	POLI inh	Pol beta inh	POLH inh	POLK inh	12-LOX inh	PI5P4K alpha inh
COCCNC(=S)N/N=C(\C)c1ccc(Cl)c(Cl)c1	6%	-17%	-3%	-6%	?	8
O=C1NN(c2cccc(Br)c2)C(=O)/C1=C\c1ccc(O)cc1	?	?	?	-3%	16µM*	-51*
O=[N+]([O-])c1ccc(Cl)c(S(=O)(=O)Nc2ccc(-c3ccc(N4CCCC4)nn3)cc2)c1	?	/	45µM*	-9%	-12%	-29
COc1ccc(NC(=O)CN(c2ccc([N+](=O)[O-])cc2)S(=O)(=O)c2ccccc2)cc1	5%	0.11µM*	-17%	-5%	-7%	6
Cc1nn(-c2ccc(C(F)(F)F)cc2)c(C)c1[C@@H]1C=C[C@@H](NC(=O)COCC(=O)O)C1	/	/	/	/	14%	/
COc1ccc(NC(=O)c2ccc(Cl)nc2)cc1S(=O)(=O)N1CCOCC1	?	/	-13%	-14%	419%	-5
Nc1ccc(O)cc1C(=O)OCC(=O)c1ccc(C2CCCCC2)cc1	31%	26%	-21%	-2%	11µM*	?
CCc1ccc(C(=O)N(CC)CC)o1	/	/	/	/	43%	/
Cc1ccccc1CN1CCN(C(=O)c2cccc3ccccc23)CC1	4%	-10%	-12%	1%	2.8µM*	0
COCOc1ccc(-c2cc(=O)c3c(OCOC)cc(OCOC)cc3o2)cc1	28%	/	-24%	6%	/	0
COc1cc(/C=N\NC(=O)c2ccc(-c3ccccc3)cc2)cc(OC)c1O	32µM*	25µM*	?	?	?	-9
CC1=C(C(=O)Nc2ccccc2C)C(c2ccc(C(F)(F)F)cc2)n2ncnc2N1 (configuration not stated)	/	/	/	/	-4%	/
CCOC(=O)c1c(C)n(S(=O)(=O)c2ccc(C)cc2)c2ccc(O)c(C(=O)O)c12	6%	8%	-2%	-6%	56µM*	-1
CCSc1nc2c([nH]1)c(=O)n(C)c(=S)n2C	?	/	-5%	6%	10µM*	-28
O=C1/C(=C/c2ccc(Cl)cc2)SC(=S)N1CCC(=O)N1CCCCC1CCO (configuration not stated)	13%	?	-11%	-16%	-7%	9
Cc1ccc(N2C(=O)CC(N3CCN(c4ccc(F)cc4)CC3)C2=O)c(C)c1 (configuration not stated)	14%	17%	-12%	8%	17%	3
CC1CC1C(=O)OCC(=O)Nc1ncc(Cl)cc1Cl (configuration not stated)	14µM*	/	28µM*	?	?	?
